High-throughput results as filed in PubChem.
Rows were chosen to be rich in hits. Some 3.3% of all compounds tested hit in one or more screens of this group.
Vaccinia Venus: inhibitors of vaccinia virus (Venus reporter); Vaccinia virus Venus reporter expression, fluorescence; Potency, µM (doses to about 36.5 µM), usual class: inhibitors; 330,000 compounds, 0.46% hits; AID 720580; calls by dose curve; tested in A549 cells; note: nearly all actives have a fitted effect of over 30% in size
HCV inh: inhibitors of hepatitis C virus infection; Huh7.5.1 HCVcc-Cre infection, luciferase reporter, 44 h; Potency, µM (top dose mostly 41.8 µM), hits mostly inhibitors; 340,000 compounds, 3.4% hits; active = well fitted inhibition curve with a large enough effect; inconclusive = small, poorly fitted or top-dose-only effect, or another doubt; inactive = no such curve, though single readings can be large or run the other way
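Luciferase read-out (15 sec integration) after a 15 min room-temperature substrate step quantifies HCVcc-Cre infection. Cells, 1,000 per well, had compound added 4 h post-plating, then virus at ~0.5 moi, and were cultured 44 h.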
VACV mCherry inh: inhibitors of vaccinia virus infection (mCherry reporter signal) | Vaccinia virus mCherry reporter infection, fluorescence | Potency, µM (series often up to 36.5 µM), usual class: inhibitors | 310,000 compounds, 0.63% hits; calls by dose curve; tested in A549 cells; note: nearly all actives have a fitted effect of over 35% in size
Of the large screens only hits and unclear results are named; the others gave an inactive call; ! = a repeat was not active.

COCCCNC(=S)N1CCC(C(=O)c2ccc(Cl)cc2)CC1	Vaccinia Venus inconclusive, HCV inh 4µM
O=C(Cc1ccc(Cl)cc1Cl)Nc1ccc(OC(F)F)c(Cl)c1	HCV inh inconclusive
CCCCCOc1c(Cl)cc(C(=O)N(Cc2ccc(C)o2)C2CCS(=O)(=O)C2)cc1Cl (stereo not drawn)	none (no result: HCV inh)
CC(C)N(Cc1ccccc1)S(=O)(=O)c1ccc(-c2cc(C(F)(F)F)on2)s1	none (no result: HCV inh)
COc1ccc(C2c3c(ncn(Cc4ccco4)c3=N)Oc3ccc4ccccc4c32)cc1 (stereo not drawn)	HCV inh inconclusive
C/C(CC(c1ccccc1)c1c(O)c2ccccc2oc1=O)=N\NC(N)=S (stereo not drawn)	Vaccinia Venus 7.94µM, VACV mCherry inh 3.98µM
O=C(C[C@@H]1C/C=C\C[C@@H](Cc2ccc(F)cc2)C(=O)OC[C@@H]2CCCN2C1=O)NCCO	none
Cn1c(SCC(=O)Nc2ccc(C(N)=O)cc2)nnc1-c1cccs1	none
CCOc1ccc(-n2c(=O)c3sc4ccccc4c3n(Cc3ccc(F)cc3)c2=O)cc1	none (no result: HCV inh)
COc1cc(C(=O)Nc2ccc3oc(-c4ccc(C)c(Br)c4)nc3c2)cc(OC)c1OC	none (no result: HCV inh)
COc1cc(S(=O)(=O)NCc2ccncc2)ccc1Br	HCV inh inconclusive
CCOC(=O)c1ccc(N2C(=O)c3n[nH]c(-c4ccco4)c3C2c2ccc([N+](=O)[O-])cc2)cc1 (stereo not drawn)	Vaccinia Venus inconclusive, HCV inh 14.1µM, VACV mCherry inh inconclusive
COc1ccc(-c2nc3cc(NC(=O)CSc4ccc(C)cc4)ccc3o2)cc1	none (no result: HCV inh)
NC(=O)c1nsc(C(=O)N(Cc2ccccc2Cl)C(C(=O)NCC2CCCO2)c2ccc(O)cc2)c1N (stereo not drawn)	none
O=C(NCCc1nc2ccccc2n1CCOc1ccccc1)C1CCCCC1	none (no result: HCV inh)
COc1cc(/C=N/NC(=O)c2ccccc2Cl)ccc1Oc1ccc([N+](=O)[O-])cn1	HCV inh 11.2µM (no result: Vaccinia Venus, VACV mCherry inh)
CC(C)(C)c1csc(NC(=O)Cn2cnc3ccccc3c2=O)n1	HCV inh 14µM
COC(CNC(=O)c1ccc2nc(-c3ccccc3)c(-c3ccccc3)nc2c1)OC	HCV inh 10µM
Fc1ccccc1-c1ccc(-c2nc3ccc(Cl)cn3c2Nc2ccc(Cl)cc2)o1	none (no result: HCV inh)
O=C(NCc1nnc2n1CCN(Cc1cc3c(cc1Cl)OCO3)CC2)C1CCOC1 (stereo not drawn)	none (no result: HCV inh)
Cc1ccccc1/C=N/Nc1nc2ccccc2[nH]1	VACV mCherry inh inconclusive
O=C(CS(=O)(=O)Nc1ccc(F)cc1Cl)Nc1ccc(F)cc1Cl	none
COc1ccc(-c2cc(N3CCCC3)n3ncnc3n2)cc1	HCV inh 12.6µM, VACV mCherry inh inconclusive
O=S(Cc1cc(Sc2ccccc2)nc(-c2ccccc2)n1)c1ccccc1 (stereo not drawn)	none (no result: VACV mCherry inh)
CCCCNC1=CC(=O)C(=O)c2ccccc21	HCV inh 11µM (no result: Vaccinia Venus, VACV mCherry inh)
CC(=O)c1c(C)[nH]c(C(=O)COC(=O)c2ccc(Cl)nc2)c1C	none (no result: Vaccinia Venus, VACV mCherry inh)
O=C(Nc1cccc2ncccc12)c1cccc(Br)c1	none
CCn1c(=O)c2cc(C(=O)N(C)CC(OC)OC)sc2c2ccccc21	HCV inh 11µM (no result: Vaccinia Venus, VACV mCherry inh)
CCc1ccccc1NC(=O)c1ccc(OCc2c(C)noc2C)cc1	none
COCCCn1c(C(=O)Nc2ccc3c(c2)OCO3)cc2c(=O)n3cccc(C)c3nc21	Vaccinia Venus 5.01µM, VACV mCherry inh inconclusive (no result: HCV inh)
COc1ccc(/C=C2\Sc3ccc(C(=O)N4CCN(Cc5ccccc5)CC4)cc3N(C)C2=O)cc1OC	HCV inh 3.55µM (no result: Vaccinia Venus, VACV mCherry inh)
COc1ccc2sc(-c3ccccc3OC)c(-c3ccc(O)cc3)c2c1	HCV inh inconclusive
Cc1nc(/C=C\C(=O)O)c2cc(C)oc2n1	none
COc1ccc(CCN2C(=O)c3oc4cc(C)cc(C)c4c(=O)c3C2c2ccc(F)cc2)cc1OC (stereo not drawn)	none (no result: HCV inh)
O=C(NCCc1ccccc1)c1ccc2nc(-c3ccco3)c(-c3ccco3)nc2c1	HCV inh 11.2µM (no result: Vaccinia Venus, VACV mCherry inh)
Fc1ccc(C2=NC(c3cccc(C(F)(F)F)c3)=Nc3ccccc3N2)cc1	none (no result: HCV inh)
COc1cc2sc(-c3ccccc3OC)c(-c3ccc(O)cc3)c2cc1OC	HCV inh 11µM, VACV mCherry inh inconclusive
O=C(Cn1cc(S(=O)(=O)c2ccccc2)c(=O)c2cc(Cl)ccc21)Nc1ccc2c(c1)OCO2	none (no result: HCV inh)
Cc1ccc(-c2nc(CSCC(=O)NCCCN3CCOCC3)c(C)o2)cc1	none (no result: Vaccinia Venus, VACV mCherry inh)
CCN1CCN(CCCNC(=O)Cn2c(-c3cccs3)cc3cc(F)ccc32)CC1	none (no result: HCV inh)
COC(=O)CC(NC1CCN(c2nc(C)c3cc4c(cc3n2)CCC4)CC1)C(=O)OC (stereo not drawn)	none (no result: HCV inh)
CCNC(=O)c1ccc2nc(CCc3ccccc3)oc2c1	none (no result: HCV inh)
CCOc1ccc(CN2CCN(S(=O)(=O)c3ccc(Cl)cc3)CC2)cc1	none (no result: HCV inh)
O=c1[nH]c(Nc2ccccc2Cl)cc2ccccc12	HCV inh inconclusive
COc1ccc(C2c3ccc4ccccc4c3Oc3ncn(CCN(C)C)c(=N)c32)cc1 (stereo not drawn)	Vaccinia Venus inconclusive, HCV inh 2.82µM, VACV mCherry inh inconclusive
Cc1cc(N/N=C/c2ccc(Cl)cc2Cl)nc(NCc2ccccc2)n1	Vaccinia Venus inconclusive, HCV inh inconclusive
Cc1cccc(C)c1NC(=O)c1ccc([N+](=O)[O-])s1	Vaccinia Venus inconclusive, HCV inh 10µM, VACV mCherry inh inconclusive
CCOc1ccc(/C=N/NC(=O)c2ccccc2Cl)cc1CN1CC2CC(C1)c1cccc(=O)n1C2 (stereo not drawn)	HCV inh 2.51µM
Cc1cn([C@H]2C[C@H](O)[C@@H](CNCC3=Cc4cc(O)ccc4OC3)O2)c(=O)[nH]c1=O	none (no result: HCV inh)
CCCSc1nnc(NC(=O)Nc2ccc(C)cc2)s1	none
c1ccc(-[n+]2nc(Nc3cccc4ccccc34)sc2-c2c3ccccc3cc3ccccc23)cc1	HCV inh 3.55µM
O=C(Nc1ccccc1)N(Cc1cccs1)c1ccc(Cl)cc1	none (no result: HCV inh)
Cc1cc([N+](=O)[O-])ccc1NCc1ccc2ccccc2c1	HCV inh 11µM
O=[N+]([O-])c1ccc(NCCc2ccccc2)c(Br)c1	HCV inh inconclusive
Cc1ccc(-c2nc(CSCC(=O)NCCN3CCN(Cc4ccccc4)CC3)c(C)o2)cc1	HCV inh 12.6µM (no result: Vaccinia Venus, VACV mCherry inh)
CN1CCCC(CN(C)C(=O)c2cnn(-c3nccc(-c4ccccc4C(F)(F)F)n3)c2C2CC2)C1 (stereo not drawn)	none (no result: HCV inh)
CC1(c2nnc(Cc3ccccc3)o2)CC(c2cccc(F)c2)=NO1 (stereo not drawn)	none
O=C(CCc1nc2ccccc2s1)N1CCOc2ccc(CN3CCc4sccc4C3)cc2C1	none (no result: HCV inh)
CC(=O)C1=C(C)N(Cc2ccccc2)C(=O)N[C@@H]1c1cccc(C(F)(F)F)c1	none
COc1ccc(CNC2CC(C)N(C)CC2C)cc1OC (stereo not drawn)	none
N#Cc1ccc(C23OCCN2CCn2c3c3ccccc3[n+]2[O-])cc1 (stereo not drawn)	HCV inh inconclusive, VACV mCherry inh 4µM
CCc1ccc(S(=O)(=O)c2cn(Cc3ccccc3F)c3cc(OC)c(OC)cc3c2=O)cc1	none (no result: HCV inh)
O=c1[nH]c(=O)c2nc(Br)n(C3OC(CO)C(O)C3O)c2[nH]1 (stereo not drawn)	none (no result: HCV inh)
O=C1C=C(Nc2ccccc2)C(=O)c2ccccc21	Vaccinia Venus inconclusive
CC1=NN(c2ccc(C)c(C)c2)C(=O)/C1=C\C=C\c1ccc([N+](=O)[O-])o1	HCV inh 11µM
COc1ccc(O)c(C(=O)c2cnc3c(c2)c(=O)[nH]c(=O)n3C)c1	HCV inh inconclusive, VACV mCherry inh inconclusive
